DT40 TDP1 no CPT: qHTS for Inhibitors of human tyrosyl-DNA phosphodiesterase 1 (TDP1): qHTS in cells in absence of CPT. DT40 Tdp1-/- hTDP1 cells, no CPT, ATP luminescence, 48 h. Potency, µM (highest dose often 46.2 µM), for the others: at the top dose activity change, negative = growth inhibition, actives largely listed as inhibitors. 15% of 420,000 active. AID 686978, 2013; note: % is set by controls: 0 for no effect and ±100 for the full control effect; nearly all actives have a fitted effect of over 55% in size
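Readout: luminescence from CellTiter-Glo after 30 min in the dark at RT. Cells: DT40 Tdp1-/- with stable hTDP1, 400/well. Exposure: compounds alone, ≥48 hr, 37 °C.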
ATXN2 expr inh: reduces ATXN2 reporter expression in HEK-293 cells | HEK-293 ATXN2-luciferase reporter, luminescence, 24 h | Potency, µM (series often up to 57 µM), for inactives: at the top dose activity change, negative = inhibition, hits mostly inhibitors | 0.72% of 360,000 active; note: % is set by controls: 0 for no effect and ±100 for the full control effect; nearly all actives have a fitted effect of over 55% in size
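qHTS (up to 57 uM final) was run with 24 h compound exposure of reporter cells at 37 °C. Each well was multiplexed: SteadyGlo luminescence measured ATXN2-luciferase expression after a fluorogenic Gly-Phe-AFC viability readout (25 uM final).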
TDP1 cell CPT: growth inhibition of DT40 Tdp1-/-;hTDP1 cells with camptothecin (screen for TDP1 inhibitors). chicken DT40 Tdp1-/-;hTDP1 cells + 20 nM CPT, ATP luminescence, 48 h. Potency, µM (titrated, usually from 46.2 µM), for inactives: at the top dose activity change, negative = growth inhibition, usual class: inhibitors. 12% of 420,000 active. AID 686979; note: % is set by controls: 0 for no effect and ±100 for the full control effect; nearly all actives have a fitted effect of over 55% in size
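Chicken DT40 Tdp1-/- cells complemented with human TDP1, 400 cells/well, exposed to compounds plus 20 nM camptothecin for at least 48 h at 37 C; viability read as ATP content by CellTiter-Glo luminescence.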
TGFb SMAD3 inh: inhibitors of TGF-b signaling | HepG2 CAGA-GFP TGF-b/SMAD3 reporter, GFP fluorescence, 18 h; TGF-beta stimulated, 500 pg/mL final | Potency, µM (titrated, usually from 46.1 µM), for the others: top-dose activity, negative = inhibition, usual class: inhibitors | 1.2% of 410,000 active | AID 588855; note: % is set by controls: 0 for no effect and ±100 for the full control effect; nearly all actives have a fitted effect of over 65% in size
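TGF-beta reporter screen: HEPG2 CAGA-GFP, 1% FBS, 500 pg/mL TGF-beta final, 18 h; per-cell GFP summed per well; curves fitted and categorized by class.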
HepG2 tox: HepG2 cytotoxicity, counter-screen for TGF-b inhibitors | Potency, µM (highest dose often 46.1 µM), inactives show top-dose activity change, negative = cytotoxicity, hits mostly cytotoxic | AID 588856 | HepG2 CAGA-GFP viability, ATP luminescence, 18 h | 0.76% of 410,000 active
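HepG2 CAGA-GFP cells (1000/well, DMEM with 1% FBS) received compound, then TGF-beta at 500 pg/mL final, and were incubated 18 hours at 37 degrees C. Viability was read by CellTiter-Glo luminescence. Media-only wells were set as complete cell-killing and DMSO as no toxicity.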
S2 tox: cell viability loss in ATXN counter-screen | 0.49% of 400,000 active | AID 651635 | S2 cells (HEK-293 line with an ATXN2-luciferase reporter) viability, CellTiter-Fluor protease fluorescence, 24 h | Potency, µM (titrated, usually from 56.7 µM), most hits filed as cytotoxic; note: nearly all actives have a fitted effect of over 40% in size
* = called active by the depositor; i = inactive; ? = inconclusive; / = no result given; [ ] = another dose, or the depositor's remark. Shown are actives, neighbours in structure and some others; about 17% of the full set was active somewhere. Calls come from the whole dose curve; as a rule, active = well fitted curve in the direction sought with a large enough effect; inconclusive = small, poorly fitted or top-dose-only effect, or another doubt; inactive = no such curve, though single readings can be large; an effect the other way counts as inactive or inconclusive. Potency is the fitted concentration of half-maximal effect.

SMILES	DT40 TDP1 no CPT	ATXN2 expr inh	TDP1 cell CPT	TGFb SMAD3 inh	HepG2 tox	S2 tox
COc1ccc(-c2cc3c(=O)n(CC(=O)N4CCN(C)CC4)ncn3n2)cc1	-27.1%	13.8%	20.6µM*	-8.4%	-2.7%	i
O=C(CCl)Nc1c2c(nn1-c1ccccc1)CSC2	14.6µM*	?	20.6µM*	?	-11.9%	?
COC(=O)c1ccccc1NC(=O)CCC(=O)N1CCSc2ccccc21	-21.1%	-1.2%	-7.5%	-4.9%	-28.6%	i
C=CCc1ccccc1OCCSc1nc(-c2ccccc2F)nc2cc(=O)[nH]n12	20.6µM*	-19.7%	16.4µM*	17.8µM*	-24.4%	i
Cc1ccc2[nH]c(O)c(N=NC(=O)c3ccc(NS(=O)(=O)c4cccs4)cc3)c2c1	?	/	14.6µM*	?	-7.1%	i
CCCCN(CC)C(=O)C1CCC(CNS(=O)(=O)c2cccc3nsnc23)CC1 (centres undefined)	9.2µM*	-15.7%	23.1µM*	-7.2%	-18.1%	i
CC(C)c1cc(C(=O)Nc2sc3c(c2C#N)CCC3)no1	23.1µM*	53.0%	?	6.5%	-5.0%	?
CC(C)N1CCc2c(sc(NC(=O)CCS(=O)(=O)c3ccccc3)c2C#N)C1	25.9µM*	11.8%	?	-10.0%	-0.1%	?
O=C(NCc1ccccn1)c1cnn(-c2nccc(-c3cc4ccccc4o3)n2)c1C1CC1	-29.0%	/	3.7%[9.04 µM]	/	/	i
Cc1cc(=O)oc2cc(O[C@@H]3O[C@H](C(=O)O)[C@@H](O)[C@H](O)[C@H]3O)ccc12	-4.2%	/	14.7%	/	/	/
O=C1Nc2ccccc2SC(c2ccccc2)C1O (centres undefined)	?	2.8%	23.1µM*	-5.5%	3.4%	i
O=C(O)C1C2CC(C(Br)C2Br)C1C(=O)O (centres undefined)	4.3%	-2.9%	7.9%	-6.3%	8.1%	i
COCCCNC(=O)c1ccccc1N(Cc1ccccc1)S(=O)(=O)c1ccc(OC)cc1	20.6µM*	-17.1%	?	-25.7%	-6.9%	?
NS(=O)(=O)c1ccccc1NC(=S)Nc1ccccc1S(N)(=O)=O	-0.9%	/	9.4%	8.6%	-4.0%	i
CCS(=O)(=O)N1CCN(CC(=O)NC2CCCCC2)CC1	?	8.7%	?	-4.3%	1.5%	?
Nc1nc(N)c2snnc2n1	?	/	1.6%	-17.2%	-8.7%	/
CCOc1cccc(N(C(=O)Cc2cccs2)C(C(=O)NC2CCCCC2)c2cccn2C)c1 (centres undefined)	16.4µM*	-12.2%	16.4µM*	-10.9%	-24.6%	?
CCc1nn2c(=O)c(S(=O)(=O)Nc3ccc(C)c(C)c3)c(C)nc2s1	23.1µM*	-11.5%	?	-6.0%	-22.0%	i
CC1CN(c2ccnc3cc(Cl)ccc23)CC(C)O1 (centres undefined)	11.6µM*	-9.3%	?	-7.7%	-26.8%	?
Cc1ccc(-c2n[nH]c(=O)c3ccccc23)cc1S(=O)(=O)Nc1ccccc1	23.1µM*	-5.0%	?	0.0%	6.7%	?
Cc1ccccc1-c1cc(C(=O)NCC2CC2)nn1CC1CC(c2cccc([N+](=O)[O-])c2)=NO1 (centres undefined)	16.4µM*	-18.2%	?	?	-2.1%	?
O=C(NCCN1CCN(c2ccccc2)CC1)Nc1cccc(Br)c1	29.1µM*	-20.2%	?	-9.5%	-38.1%	?
CC1(C(=O)N2CCCCC2)CCN1C(=O)Cc1ccc(-c2ccccc2)cc1 (centres undefined)	?	-36.9%	14.6µM*	-34.8%	-30.7%	?
CCCCn1c(SCC(=O)NCc2ccccc2)nc2ccc(N3CCOCC3)cc2c1=O	1.46µM*	-9.5%	-20.5%	-3.2%	-15.9%	i
CCOc1ccc(C(=O)CC(NCc2cccs2)C(=O)O)cc1 (centres undefined)	16.4µM*	-21.9%	8.2µM*	-29.7%	0.0%	i
SMILES	DT40 TDP1 no CPT	ATXN2 expr inh	TDP1 cell CPT	TGFb SMAD3 inh	HepG2 tox	S2 tox
Cc1cc(NS(=O)(=O)c2ccc(NC(=O)COc3ccc(Br)cc3C)cc2)no1	-22.4%	-1.3%	-3.7%	0.6%	-25.5%	i
O=C(Nc1ccc2c(c1)C(=O)NC2=O)c1cccc(Cl)c1	-9.8%	-5.3%	0.2%	2.4%	-16.6%	i
CN1CCc2c(sc(N)c2C(N)=O)C1	20.6µM*	5.8%	25.9µM*	21.9%	18.8%	i
Cc1ccc(S(=O)(=O)Nc2ccc3ccccc3c2[N+](=O)[O-])cc1	?	-11.0%	?	?	-31.1%	i
CCCNC(=O)c1cc(S(=O)(=O)N2CCc3ccccc32)cn1C	18.4µM*	-18.7%	23.1µM*	?	-35.0%	i
CSc1nc(N)n2nc(-c3ccccc3)cc2n1	?	90.0%	-1.7%	18.0%	-19.4%	i
CCOC(=O)c1c(NC(=O)C2C3C=CC(C3)C2C(=O)O)sc2c1CCC(CC)C2 (centres undefined)	?	4.5%	16.4µM*	-9.0%	-38.7%	i
Cc1csc(SCC(=O)Nc2ccc(S(=O)(=O)N3CCCC3)cc2)n1	-20.4%	-5.6%	18.4µM*	1.8%	1.0%	i
Cc1nc(CSc2ccc(Cl)cc2)cc(N2CCOCC2)n1	-24.2%	13.5%	-12.7%	17.9%	-24.4%	i
Oc1c(CN2CCOCC2)ccc2ccccc12	?	2.7%	?	0.7%	-1.3%	i
O=C(O)c1cc(-c2ccc3ccccc3c2)nc2ccc(F)cc12	-4.3%	59.1%	-7.2%	-14.9%	-34.6%	i
CCc1cc(SC#N)cc(C)c1NC(=O)CCl	1.64µM*	?	1.46µM*	7.08µM*	-88.0%	?
CCCc1cc(-c2nc(-c3ccc(Br)cc3)cs2)ccn1	?	25.3%	?	?	-28.0%	i
COc1ccccc1NC(=O)c1ccccc1-c1nc(-c2ccccc2OC)no1	6.31µM*	10.9%	14.1µM*	-2.8%	-16.7%	i
COc1ccccc1NS(=O)(=O)c1c(C)[nH]c(C)c1C(=O)N1CCCC1	16.4%	-3.9%	4.8%	14.7%	2.1%	i
COc1cc(Cn2c3ccc(NC(=O)CCc4ccc(O)cc4)cc3c(=O)n2C)ccc1F	20.6µM*	?	?	-1.7%	-0.4%	?
N#CC(c1ccc(F)cc1)c1ccc(C(=O)c2ccc(F)cc2)cc1 (centres undefined)	20.6µM*	-15.7%	?	-17.6%	-9.1%	i

Screening data deposited in PubChem by National Center for Advancing Translational Sciences (NCATS).
